Experimental data published in PubChem BioAssay AID588849 (Broad Institute, 2011).
Entries with a potency or affinity are not part of this list. Calls of active or inactive are those of the source. The rule behind the calls is not given here.

Target: CAAX prenyl protease 2 (Homo sapiens) (UniProt Q9Y256)
Test: human Rce1 protease inhibitors, dose response, biochemical, yeast membranes, quenched-peptide fluorescence, cherry-pick (AID 588849)
Conditions: yeast membrane fractions expressing human Rce1, quenched-peptide fluorescence, 4 h; series mostly up to 10 µM

CAAX prenyl protease 2 (Homo sapiens), sequence (Q9Y256 whole entry, looked up): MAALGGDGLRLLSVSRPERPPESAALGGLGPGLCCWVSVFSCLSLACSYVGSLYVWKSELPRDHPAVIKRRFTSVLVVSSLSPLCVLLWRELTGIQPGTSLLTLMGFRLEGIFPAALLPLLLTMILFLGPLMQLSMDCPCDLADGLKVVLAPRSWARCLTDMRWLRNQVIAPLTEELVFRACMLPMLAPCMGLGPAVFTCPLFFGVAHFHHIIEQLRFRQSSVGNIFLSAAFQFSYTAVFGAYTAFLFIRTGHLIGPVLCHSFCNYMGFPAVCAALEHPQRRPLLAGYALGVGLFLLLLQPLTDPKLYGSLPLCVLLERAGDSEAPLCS

outcome, inactive:
Cc1nc2c(C)cccn2c(=O)c1NC(=O)COc1ccccc1
S=c1[nH]nc(-c2ccccc2)o1
c1ccc(-n2cnnc2SCc2cn3cccnc3n2)cc1
COC(C/C=C/[C@H](O)[C@H](C)OCc1ccccc1)OC
COc1ccc(C(CNC(=O)COc2cc(C)c(Cl)c(C)c2)N2CCCCC2)cc1 (stereo not drawn)
N=c1c2c(ncn1Cc1ccco1)Oc1ccc3ccccc3c1C2c1ccccc1 (stereo not drawn)
COc1cc(-c2nc3ccccn3c2/N=C/c2cccc(OC)c2O)ccc1O
c1cnn(Cc2cnc(N3CCOCC3)s2)c1
O=S(=O)(c1ccccc1)c1nc(-c2ccco2)oc1N1CCCCC1
COc1cccc2c(=O)c(C(=O)O)c[nH]c12
Cc1cc(C)n2nc(CC(=O)NNC(=O)c3ccc(N(C)C)cc3)nc2n1
CC1CCN(C(=O)C2CCN(S(=O)(=O)c3ccc(-n4cnnn4)cc3)CC2)CC1
Cc1ccc(-c2nc(Nc3ccc(N4CCOCC4)cc3)c3ccccc3n2)cc1
CCN(Cc1ccccc1)S(=O)(=O)c1ccc(C(=O)N(CCCN(C)C)c2nc3cc(C)cc(C)c3s2)cc1
CC(C)C[C@H](NC(=O)c1nc[nH]c1C(=O)N1CCNCC1)C(=O)OCc1ccccc1
CC1=C(C(=O)OCc2ccccc2)C(c2ccc(-c3ccccc3)cc2)NC(=O)N1CCCC(=O)O (stereo not drawn)
CC(C)C(=O)Nc1cccc(NC(=S)NC(=O)C(c2ccccc2)c2ccccc2)c1
COc1cccc(-c2cc(C(F)(F)F)n3ncc(S(=O)(=O)c4ccccc4)c3n2)c1
O=C(NCCc1cccnc1)c1cc(COc2ccc(F)cc2Cl)on1
O=C(c1cnc2n(c1=O)CCS2)N1CCN(C(c2ccccc2)c2ccc(Cl)cc2)CC1 (stereo not drawn)
NC(=O)CCCn1c(C(=O)c2cc(Cl)c(N)c(Cl)c2)c2ccc(C(F)(F)F)cc2[n+]1[O-]
Cc1cc(N2CCOCC2)n2cc(-c3ccccc3)nc2n1
COC(=O)C1CCCN1S(=O)(=O)c1ccc2ccccc2c1 (stereo not drawn)
Cn1c(CCNS(=O)(=O)c2ccccc2)nnc1SCc1cccnc1
COc1cccc(-c2csc(N3CCN(C(=O)NC45CC6CC(CC(C6)C4)C5)CC3)n2)c1
O=C(O)CCCC[C@@H]1SC[C@@H]2NC(=O)N[C@@H]21
O=C1CCN(Cc2ccccc2)CCN1[C@H](CSc1ccccc1)Cc1ccccc1
CC1(c2nnc(-c3cccc(Cl)c3)o2)CC(c2cccc(F)c2)=NO1 (stereo not drawn)
Cc1nn(CCC(=O)O)c2nc(-c3cccnc3)cc(C(F)(F)F)c12
Cc1ccc2nc(N(CCN(C)C)C(=O)c3ccc4ccccc4c3)sc2c1
COc1cc2c(cc1OC)C(C)N(C(=O)c1cc3c(=O)oc4ccc(C)cc4c3s1)CC2 (stereo not drawn)
CCOC(=O)c1c(C2COc3ccccc3O2)csc1NC(=O)c1ccccc1 (stereo not drawn)
CC1(C)CC2CC(C)(CN2S(=O)(=O)c2ccc(N)cc2)C1 (stereo not drawn)
COc1ccc(NS(=O)(=O)c2c(C)cc(C)cc2C)cc1
Cc1cc(NS(=O)(=O)c2ccccc2)c([N+](=O)[O-])cc1C
O=C(CN1C(=O)/C(=C\c2cccc(Br)c2)Oc2ccccc21)NCC1CCCO1 (stereo not drawn)
COc1ccc(S(=O)(=O)NCC2CCCO2)cc1NC(=O)c1ccccc1F (stereo not drawn)
O=C(Nc1ccc(N2CCOCC2)c(Cl)c1)c1cc2ccccc2o1
